Several values for one entry are separate records, joined by “and”; a condition that tells them apart may be missing. Equal entries are not always repeated. Inconclusive results are not listed. A call without a number means that no potency is given here. A structure can be active in one record and inactive in another. Activity calls are given as the source filed them. The call rests on the fitted dose curve; in most records, active means well fitted curve in the direction sought with a large enough effect in the repeat runs; inconclusive means weak or mixed curves; inactive means no such curve, though single readings can be large; an effect the other way counts as inactive or inconclusive.
What was measured:
[1] = qHTS RealTime-Glo MT Cell Viability Assay in HEK293 cells - 40 hour (AID 1224874); settings: RealTime-Glo luminescence; max response: stronger effect = lower value; further: nearly all actives have a fitted effect of over 50% in size
Method in brief: (§1)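 Nonlytic bioluminescent viability monitoring. HEK293 at 600 cells/well with reagent; 5 h settle; compound transfer by pintool; plates held at 37 C and read at set time points.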

[2] = A CellTox Green Cytotoxicity Assay to monitor cytotoxicity in HEK293 cells - 24 hour (AID 1224875); settings: CellTox Green fluorescence; series mostly up to 76.8 µM; further: nearly all actives have a fitted effect of over 45% in size
Method in brief: (§2)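 Cytotoxicity was tracked continuously in HEK293 cells by a DNA-binding dye excluded from viable cells. Compounds were transferred in DMSO 5 h after seeding; fluorescence was recorded at intervals up to 40 h.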

[3] = A CellTox Green Cytotoxicity Assay to monitor cytotoxicity in HepG2 cells - 16 hour (AID 1224876); settings: CellTox Green fluorescence; series mostly up to 76.8 µM; further: nearly all actives have a fitted effect of over 45% in size; further: potency means the concentration at half of the fitted maximal effect
Method in brief: (§3)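 Real-time, homogeneous cytotoxicity readout: dead-cell DNA staining by CellTox Green in HepG2 monolayers, fluorescence measured at timed intervals up to 40 h of continuous compound exposure.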

[4] = A CellTox Green Cytotoxicity Assay to monitor cytotoxicity in HepG2 cells - 24 hour (AID 1224878); settings: CellTox Green fluorescence; series mostly up to 76.8 µM; further: nearly all actives have a fitted effect of over 45% in size; further: potency means the concentration at half of the fitted maximal effect
Method in brief: as §3

[5] = A CellTox Green Cytotoxicity Assay to monitor cytotoxicity in HepG2 cells - 40 hour (AID 1224879); settings: CellTox Green fluorescence; series mostly up to 76.8 µM; further: nearly all actives have a fitted effect of over 40% in size; further: potency means the concentration at half of the fitted maximal effect
Method in brief: as §3

[6] = qHTS RealTime-Glo MT Cell Viability Assay in HEK293 cells - 0 hour (AID 1224880); settings: RealTime-Glo luminescence; series mostly up to 76.8 µM; further: nearly all actives have a fitted effect of over 45% in size; further: potency means the concentration at half of the fitted maximal effect
Method in brief: as §1

[7] = A CellTox Green Cytotoxicity Assay to monitor cytotoxicity in HEK293 cells - 32 hour (AID 1224881); settings: CellTox Green fluorescence; series mostly up to 76.8 µM; further: nearly all actives have a fitted effect of over 40% in size; further: potency means the concentration at half of the fitted maximal effect
Method in brief: as §2

[8] = A CellTox Green Cytotoxicity Assay to monitor cytotoxicity in HepG2 cells - 0 hour (AID 1224882); settings: CellTox Green fluorescence; series mostly up to 76.8 µM; further: nearly all actives have a fitted effect of over 35% in size
Method in brief: as §3

[9] = A CellTox Green Cytotoxicity Assay to monitor cytotoxicity in HepG2 cells - 32 hour (AID 1224883); settings: CellTox Green fluorescence; series mostly up to 76.8 µM; further: nearly all actives have a fitted effect of over 50% in size; further: potency means the concentration at half of the fitted maximal effect
Method in brief: as §3

[10] = A CellTox Green Cytotoxicity Assay to monitor cytotoxicity in HEK293 cells - 8 hour (AID 1224884); settings: CellTox Green fluorescence; series mostly up to 76.8 µM; further: nearly all actives have a fitted effect of over 35% in size
Method in brief: as §2

[11] = qHTS RealTime-Glo MT Cell Viability Assay in HepG2 cells - 16 hour (AID 1224885); settings: RealTime-Glo luminescence; series mostly up to 76.8 µM; further: nearly all actives have a fitted effect of over 50% in size
Method in brief: (§4)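 Tox21 10K library screened in qHTS format on HepG2 cells carrying RealTime-Glo reagents. Compounds were added after a 5 h preincubation, and the luminescent signal from continuous culture was measured repeatedly during 40 h treatment.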

[12] = qHTS RealTime-Glo MT Cell Viability Assay in HEK293 cells - 24 hour (AID 1224886); settings: RealTime-Glo luminescence; series mostly up to 76.8 µM; further: top concentration of the series differs between compounds; nearly all actives have a fitted effect of over 50% in size
Method in brief: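 Luminescence generated by NanoLuc from substrate produced by living HEK293 cells served as the viability signal. Each value reflects the reading at its stated time point during continuous 40 h compound exposure at 37 C.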

[13] = qHTS RealTime-Glo MT Cell Viability Assay in HEK293 cells - 8 hour (AID 1224887); settings: RealTime-Glo luminescence; series mostly up to 76.8 µM
Method in brief: as §1

[14] = qHTS RealTime-Glo MT Cell Viability Assay in HepG2 cells - 0 hour (AID 1224889); settings: RealTime-Glo luminescence; series mostly up to 76.8 µM; further: nearly all actives have a fitted effect of over 50% in size; further: potency means the concentration at half of the fitted maximal effect
Method in brief: as §4

[15] = A CellTox Green Cytotoxicity Assay to monitor cytotoxicity in HepG2 cells - 8 hour (AID 1224890); settings: CellTox Green fluorescence; series mostly up to 76.8 µM; further: nearly all actives have a fitted effect of over 45% in size; further: potency means the concentration at half of the fitted maximal effect
Method in brief: as §3

[16] = qHTS assay to identify small molecule antagonists of the estrogen receptor alpha (ER-alpha) signaling pathway using the BG1 cell line in the presence of 0.1 nM 17-beta-estradiol - cell viability counter screen (AID 1259241); settings: VM7Luc4E2 (BG1) viability, CellTiter-Fluor protease, 22 h, 0.1 nM estradiol agonist added; series mostly up to 92.4 µM; further: nearly all actives have a fitted effect of over 40% in size
Method in brief: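 VM7Luc4E2 cells (endogenous full-length ER-alpha, 4xERE-luciferase), cultured 5 days in charcoal-stripped serum, exposed to compounds with 0.1 nM 17beta-estradiol (final) for 22 hr at 37C. Viability read in same wells as live-cell protease fluorescence after 30 min.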

[17] = qHTS assay to identify small molecule antagonists of the androgen receptor (AR) signaling pathway using the MDA cell line in the presence of 0.5 nM R1881 - cell viability counter screen (AID 1259242); settings: MDA-kb2 viability, CellTiter-Fluor protease fluorescence, 16 h; series mostly up to 92.4 µM; further: nearly all actives have a fitted effect of over 45% in size
Method in brief: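 Cytotoxicity toward MDA-kb2 cells is measured by CellTiter-Fluor live-cell protease fluorescence after 16 hr compound exposure at 37C in the presence of 0.5 nM R1881 stimulator.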

[18] = A CellTox Green Cytotoxicity Assay to monitor cytotoxicity in HEK293 cells - 16 hour (AID 1224888); settings: CellTox Green fluorescence, stronger effect = higher value; series mostly up to 76.8 µM; further: nearly all actives have a fitted effect of over 35% in size
Method in brief: as §2

[19] = target: Androgen receptor (Homo sapiens) (UniProt P10275); test: qHTS assay to identify small molecule antagonists of the androgen receptor (AR) signaling pathway using the MDA cell line in the presence of 0.5 nM R1881 (AID 1259243); settings: MDA-kb2 MMTV-luciferase, R1881 0.5 nM, 16 h; series mostly up to 92.4 µM; further: nearly all actives have a fitted effect of over 50% in size
Sequence of Androgen receptor (Homo sapiens) (P10275 whole entry, looked up): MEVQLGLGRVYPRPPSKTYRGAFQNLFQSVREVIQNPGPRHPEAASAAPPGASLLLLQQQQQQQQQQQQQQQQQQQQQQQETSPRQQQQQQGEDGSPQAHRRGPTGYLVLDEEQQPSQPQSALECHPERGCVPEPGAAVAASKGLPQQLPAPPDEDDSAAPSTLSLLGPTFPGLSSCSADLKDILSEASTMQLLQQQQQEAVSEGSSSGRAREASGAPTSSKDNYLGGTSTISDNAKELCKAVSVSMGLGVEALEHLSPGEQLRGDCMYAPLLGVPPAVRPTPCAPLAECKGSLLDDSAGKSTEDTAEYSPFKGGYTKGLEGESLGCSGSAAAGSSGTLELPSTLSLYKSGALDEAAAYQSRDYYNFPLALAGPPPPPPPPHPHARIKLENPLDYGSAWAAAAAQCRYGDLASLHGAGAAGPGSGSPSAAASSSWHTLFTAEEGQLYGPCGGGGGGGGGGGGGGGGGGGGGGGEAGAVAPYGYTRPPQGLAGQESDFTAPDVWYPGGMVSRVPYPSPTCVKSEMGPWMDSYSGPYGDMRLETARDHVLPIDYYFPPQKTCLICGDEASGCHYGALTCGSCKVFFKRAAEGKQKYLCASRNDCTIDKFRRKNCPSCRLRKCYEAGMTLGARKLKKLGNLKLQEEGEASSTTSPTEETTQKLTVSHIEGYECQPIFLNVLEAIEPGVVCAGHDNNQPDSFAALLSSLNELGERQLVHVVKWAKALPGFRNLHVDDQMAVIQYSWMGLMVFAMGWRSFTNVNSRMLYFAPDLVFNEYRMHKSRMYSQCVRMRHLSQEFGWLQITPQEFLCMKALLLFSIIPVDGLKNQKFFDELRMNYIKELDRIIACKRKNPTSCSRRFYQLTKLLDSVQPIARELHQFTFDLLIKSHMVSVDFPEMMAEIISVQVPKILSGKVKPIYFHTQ
Method in brief: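 Steps: seed MDA-kb2 cells, incubate 5 hr at 37C; pin-transfer compounds in DMSO; add R1881 to 0.5 nM final; incubate 16 hr; add ONE-Glo, wait 30 min at room temperature; read luminescence.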

[20] = qHTS RealTime-Glo MT Cell Viability Assay in HepG2 cells - 32 hour (AID 1224877); settings: RealTime-Glo luminescence; series mostly up to 76.8 µM; further: nearly all actives have a fitted effect of over 55% in size
Method in brief: as §4

| SMILES | max response [1] | Potency [2] | Potency [3] | Potency [4] | Potency [5] | Potency [6] | Potency [7] | outcome [8] | Potency [9] | outcome [10] | outcome [11] | Potency [12] | Potency [13] | Potency [14] | Potency [15] | Potency [16] | outcome [17] | outcome [18] | Potency [19] | outcome [20] |
| --- | --- | --- | --- | --- | --- | --- | --- | --- | --- | --- | --- | --- | --- | --- | --- | --- | --- | --- | --- | --- |
| O=C(O)CC(C(=O)O)C(CC(=O)O)C(=O)O (centres undefined) | -2.07% (inactive) and -0.191% (inactive) | inactive | inactive | inactive | inactive | inactive | inactive | inactive | inactive | inactive | inactive | inactive | inactive | inactive | inactive | inactive | inactive | – | – | – |
| CCCCCC/C(C=O)=C\c1ccccc1 | -10.1% (inactive) and 0.846% (inactive) | inactive | inactive | inactive | inactive | inactive | inactive | inactive | inactive | inactive | inactive | inactive | inactive | inactive | inactive | inactive | – | inactive | – | – |
| O=C(O)CCCCCCCCCCC(=O)O | -3.15% (inactive) and -61.6% (inactive) | inactive | inactive | inactive | inactive | inactive | inactive | inactive | inactive | inactive | inactive | inactive | inactive | inactive | inactive | inactive | inactive | – | – | – |
| c1ccc2scnc2c1 | 13.8% (inactive) and 1.41% (inactive) | inactive | inactive | inactive | inactive | inactive | inactive | inactive | inactive | inactive | inactive | inactive | inactive | inactive | inactive | – | inactive | inactive | – | – |
| C[C@H]1C[C@@H]2[C@H]([C@@H](O)C[C@@]3(C)[C@H]2CC[C@]3(O)C(=O)CO)[C@@]2(C)C=CC(=O)C=C12 | -9.2% (inactive) and -9.81% (inactive) | inactive | inactive | inactive | inactive | 7.76 µM (active) and 8.49 µM (active) | inactive | inactive | inactive | inactive | inactive | inactive | inactive | 871 nM (active) and 1.9 µM (active) | inactive | inactive | – | inactive | inactive | – |
| OC[C@H]1O[C@@](CO)(O[C@H]2O[C@H](CO)[C@@H](O)[C@H](O)[C@H]2O)[C@@H](O)[C@@H]1O | – | inactive | inactive | inactive | inactive | – | inactive | inactive | inactive | inactive | – | – | – | – | inactive | inactive | inactive | – | – | – |
| CCC(O)OCCCOC (centres undefined) | 1.35% (inactive) and 16.2% (inactive) | inactive | inactive | inactive | inactive | inactive | inactive | inactive | inactive | inactive | inactive | inactive | inactive | inactive | inactive | inactive | – | – | – | – |
| CN(C)CCOCCN(C)C | 0.168% (inactive) and 5.1% (inactive) | – | inactive and 43.6 µM (active) | inactive and 49 µM (active) | inactive and 49 µM (active) | inactive | inactive and 49 µM (active) | inactive | inactive and 49 µM (active) | inactive | inactive | inactive | inactive | inactive | inactive and 49 µM (active) | – | – | inactive | – | – |
| CSCCC=O | 4.41% (inactive) and 31% (inactive) | inactive | inactive | inactive | inactive | inactive | inactive | inactive | inactive | inactive | inactive | inactive | inactive | inactive | inactive | – | inactive | inactive | – | – |
| COc1ccc2cc([C@H](C)C(=O)O)ccc2c1 | 5.06% (inactive) and -0.971% (inactive) | inactive | inactive | inactive | inactive | inactive | inactive | inactive | inactive | inactive | inactive | inactive | inactive | inactive | inactive | inactive | inactive | – | – | – |
| CCCSc1ccc2nc(NC(=O)OC)[nH]c2c1 | – | inactive | inactive | inactive and 1.9 µM (active) | 1340 nM (active) | inactive | inactive | inactive | inactive and 1.51 µM (active) | inactive | inactive | inactive | inactive | inactive | inactive | – | inactive | inactive | – | inactive |
| CC(=O)Nc1cccc(O)c1 | -14.2% (inactive) and 4.42% (inactive) | inactive | inactive | inactive | inactive | inactive | inactive | inactive | inactive | inactive | inactive | inactive | inactive | inactive | inactive | inactive | inactive | inactive | – | – |
| CN(C)CCCN | -0.421% (inactive) and -3.46% (inactive) | inactive | inactive | inactive | inactive | inactive | inactive | inactive | inactive | inactive | inactive | inactive | inactive | inactive | inactive | – | inactive | inactive | – | – |
